An excerpt weighted towards active compounds, which were near 22% of everything screened.
CYP2C19 activ: human CYP2C19 activators, primary screen, biochemical, luminescence; Cytochrome P450 2C19 (Homo sapiens), P33261; recombinant CYP2C19, luciferin-H EGE luminescence; hits give high values; 0 = fully inhibited enzyme, 1 = untreated enzyme; activation factor at 5 µM; 96,000 tested, under 10 active;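 active = activation factor of at least 2 at 5 µM in the primary screen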;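 note: 0 = wells with 2.5 mM tranylcypromine and 1 = vehicle-only wells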
CYP2C9 act: human CYP2C9 activators, primary screen, biochemical, luminescence | Cytochrome P450 2C9 (Homo sapiens), P11712 | recombinant CYP2C9, luciferin-H conversion; hits give high values; factor 1 = untreated enzyme, 0 = blocked | activation factor at 5 µM | 1.4% of 96,000 active;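 active = activation factor of 2 or more for CYP2C9 at a 5 µM dose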;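 note: 0 = sulfaphenazole-blocked wells and 1 = vehicle-only wells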
Target sequence (P11712 whole entry, looked up): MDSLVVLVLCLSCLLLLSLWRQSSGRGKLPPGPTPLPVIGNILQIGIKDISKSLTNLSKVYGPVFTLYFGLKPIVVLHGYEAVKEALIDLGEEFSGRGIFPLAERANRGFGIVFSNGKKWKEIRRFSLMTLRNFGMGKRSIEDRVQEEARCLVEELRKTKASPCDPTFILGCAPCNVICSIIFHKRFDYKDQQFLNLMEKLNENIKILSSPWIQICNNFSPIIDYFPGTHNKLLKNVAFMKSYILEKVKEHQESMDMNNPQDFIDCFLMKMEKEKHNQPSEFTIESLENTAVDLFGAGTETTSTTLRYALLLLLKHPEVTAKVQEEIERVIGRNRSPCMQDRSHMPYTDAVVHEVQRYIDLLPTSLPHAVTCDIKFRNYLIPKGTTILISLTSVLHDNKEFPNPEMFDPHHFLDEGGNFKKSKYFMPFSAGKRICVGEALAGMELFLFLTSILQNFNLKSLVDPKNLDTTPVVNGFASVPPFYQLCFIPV
CYP2C9 inh: blockers of cytochrome P450 2C9 activity – biochemical, luminescence, ADME assay, primary screen; P11712; CYP2C9 Supersomes, luciferin-H conversion; inhibition, % at 5 µM; 20% of 96,000 active; AID 777, 2007;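 active = blocking of liver enzyme CYP2C9 beyond about 50% at 5 µM, limit read from the data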
CYP2C19 inhib: blockers of cytochrome P450 2C19 activity – biochemical, luminescence, ADME assay, primary screen | 21% of 96,000 active | inhibition, % at 5 µM | P33261 | CYP2C19 Supersomes, luciferin-H EGE luminescence, 30 min;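 active = CYP2C19 inhibition above a set limit at 5 µM in the primary screen, cut at about 50% in these data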;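 note: plate controls were negative control wells for no effect and 2.5 mM tranylcypromine positive control for full effect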
Measles CPE: compounds protecting cells from measles virus cytopathic effect, primary screen, measles RdRp inhibitor project, single point, MLSMR library, absorbance. Measles virus-infected cells, CPE protection. 1.5% of 140,000 active. AID 841, 2007. protection (pct of control), % at 4 µM; in the data active = protection mostly above about 24%, no sharp cut-off; inactive = mostly below about 26%
Numbers without * were called inactive.

How did COc1cc(CNC2CCCC2)cc(Cl)c1OCc1ccc(F)cc1 do in these assays?
CYP2C19 activ: 0; CYP2C9 act: 0.7; CYP2C9 inh: 31; CYP2C19 inhib: 95*; Measles CPE: 2

How did CCOC(=O)c1cccc(NC(=O)C2CCCN2S(=O)(=O)c2cccc3cccnc23)c1 (configuration not stated) do in these assays?
CYP2C19 activ: 0.7; CYP2C9 act: 0.1; CYP2C9 inh: 91*; CYP2C19 inhib: 34; Measles CPE: 13

What do the screens show for `O=C(OCC#CCSc1nnc(-c2ccc(Br)cc2)o1)c1ccco1`?
CYP2C19 activ: 0.9; CYP2C9 act: 0.6; CYP2C9 inh: 44; CYP2C19 inhib: 14; Measles CPE: 10

What do the screens show for `Cc1cccc(OCCCC(=O)O)c1`?
CYP2C19 activ: 1; CYP2C9 act: 1.3; CYP2C9 inh: -27; CYP2C19 inhib: -4; Measles CPE: 6

How did COc1cccc(CSc2nc3ccccc3[nH]2)c1 do in these assays?
Measles CPE: 7

Results for COC(=O)NNC(=O)C(C)Oc1ccc(Cl)cc1Cl (configuration not stated) ?
CYP2C19 activ: 0.9; CYP2C9 act: 1; CYP2C9 inh: -1; CYP2C19 inhib: 13; Measles CPE: 17

What do the screens show for `COc1cccc(C2C(=O)N(C3CCCCC3)CC(=O)N2Cc2ccc(F)cc2)c1` (configuration not stated)?
CYP2C19 activ: 0.5; CYP2C9 act: 0.5; CYP2C9 inh: 46; CYP2C19 inhib: 47; Measles CPE: 23

Results for CC1Cc2ccccc2N1C(=O)CSc1nnnn1C1CCCC1 (configuration not stated) ?
CYP2C19 activ: 0.7; CYP2C9 act: 0.4; CYP2C9 inh: 58*; CYP2C19 inhib: 26; Measles CPE: 14

How did O=C(Nc1nc(-c2ccc(Cl)s2)cs1)c1ccccc1 do in these assays?
CYP2C19 activ: 1.1; CYP2C9 act: 1.1; CYP2C9 inh: -7; CYP2C19 inhib: -6; Measles CPE: 21

How did COc1ccc2nc(Nc3ccc4c(c3)OCO4)sc2c1 do in these assays?
CYP2C19 activ: 0.3; CYP2C9 act: 0.8; CYP2C9 inh: 21; CYP2C19 inhib: 65*; Measles CPE: 7

How did COCCCN1C(=O)c2ccc(C(=O)Nc3ccccc3OC)cc2C1=O do in these assays?
CYP2C19 activ: 0.7; CYP2C9 act: 2*; CYP2C9 inh: -100; CYP2C19 inhib: 35; Measles CPE: 4

Results for CCSc1nnc(NC(=O)C2CCCN(S(=O)(=O)c3cnc[nH]3)C2)s1 (configuration not stated) ?
CYP2C19 activ: 0.8; CYP2C9 act: 0.3; CYP2C9 inh: 74*; CYP2C19 inhib: 25; Measles CPE: 9

What do the screens show for `CCOc1ncccc1C(=O)OCc1cc(=O)oc2c(C)c(C)ccc12`?
CYP2C19 activ: 1.1; CYP2C9 act: 1.1; CYP2C9 inh: -15; CYP2C19 inhib: -11; Measles CPE: 27

How did COC(=O)c1ccc(NC(=O)CN(C)S(=O)(=O)c2ccc(OC)c(C)c2)cc1 do in these assays?
CYP2C19 activ: 0.7; CYP2C9 act: 1.2; CYP2C9 inh: -18; CYP2C19 inhib: 26; Measles CPE: 4

Results for CC(C)(O)/C=C1/Oc2ccccc2C1N1CCCCC1 (configuration not stated) ?
CYP2C19 activ: 0.7; CYP2C9 act: 0.8; CYP2C9 inh: 17; CYP2C19 inhib: 25; Measles CPE: 8

Results for CCC(C)N1C(=O)/C(=C/c2c(NCCCOC(C)C)nc3c(C)cccn3c2=O)SC1=S (configuration not stated) ?
CYP2C19 activ: 0.7; CYP2C9 act: 0.4; CYP2C9 inh: 57*; CYP2C19 inhib: 33; Measles CPE: 9

What do the screens show for `O=C(Nc1ccc2oc(-c3ccc(Cl)c(Cl)c3)nc2c1)c1ncn[nH]1`?
CYP2C19 activ: 0.9; CYP2C9 act: 1.1; CYP2C9 inh: -6; CYP2C19 inhib: 5; Measles CPE: 6

How did Cc1ccc(-c2nnc(NC3CCCCC3)c3ccccc23)cc1S(=O)(=O)N1CCN(C)CC1 do in these assays?
CYP2C19 activ: 0.9; CYP2C9 act: 0.7; CYP2C9 inh: 27; CYP2C19 inhib: 5; Measles CPE: 22

What do the screens show for `CCn1c(COc2cccc(C)c2)nnc1SCC(=O)Nc1cccc(C(=O)OC)c1`?
CYP2C19 activ: 0.7; CYP2C9 act: 0.4; CYP2C9 inh: 56*; CYP2C19 inhib: 32; Measles CPE: 5

What do the screens show for `Cc1nc(-c2cccc(-c3noc(C)n3)c2)no1`?
CYP2C19 activ: 0.8; CYP2C9 act: 0.9; CYP2C9 inh: 8; CYP2C19 inhib: 22; Measles CPE: 38

Compound activity as filed in PubChem.
